Source: PubChem BioAssay
JMJD2A Tudor: inhibitors of human JMJD2A Tudor domain; Potency, µM (series often up to 114 µM), most hits filed as inhibitors; O75164; AID 504339; AlphaScreen JMJD2A-Tudor / H3K4me3 peptide binding; 390,000 tested, 4.4% active; also: nearly all actives have a fitted effect of over 50% in size
G9a block: blocks human histone lysine methyltransferase G9a | Potency, µM (highest dose often 102 µM), hits mostly inhibitors | G9a H3K9 monomethylation, AlphaScreen, 2 h | 350,000 tested, 8.8% active | Q96KQ7 | AID 504332; also: nearly all actives have a fitted effect of over 75% in size
Target sequence (Q96KQ7 913-1193 limits assumed): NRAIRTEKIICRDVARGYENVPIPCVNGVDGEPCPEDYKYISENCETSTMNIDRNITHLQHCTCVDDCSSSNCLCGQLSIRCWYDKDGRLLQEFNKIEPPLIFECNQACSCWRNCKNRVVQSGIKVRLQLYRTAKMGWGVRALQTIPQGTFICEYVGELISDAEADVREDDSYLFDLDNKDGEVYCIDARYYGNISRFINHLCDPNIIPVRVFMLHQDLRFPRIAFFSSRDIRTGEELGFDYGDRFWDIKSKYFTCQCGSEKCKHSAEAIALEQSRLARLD
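Methyltransferase reactions run at room temperature for 2 h (20 nM enzyme, 500 nM biotin-H3K9 peptide, 20 uM SAM) after a 15 min compound preincubation; product detected by AlphaScreen beads and anti-H3K9me1 antibody.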
HP1b chromo inh: blocks HP1-beta chromodomain binding to methylated histone tails. P83916. AlphaScreen HP1-beta / biotin-H3K9me3 peptide binding. Potency, µM (series often up to 114 µM), usual class: inhibitors. 390,000 tested, 0.56% active. AID 540317; also: nearly all actives have a fitted effect of over 70% in size
Target sequence (P83916 whole entry, looked up): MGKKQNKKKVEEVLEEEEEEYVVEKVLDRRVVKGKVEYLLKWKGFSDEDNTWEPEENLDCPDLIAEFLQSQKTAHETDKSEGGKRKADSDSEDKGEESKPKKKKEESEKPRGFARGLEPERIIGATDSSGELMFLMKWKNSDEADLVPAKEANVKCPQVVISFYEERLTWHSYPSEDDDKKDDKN
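AlphaScreen: HP1-beta (50 nM) preformed 30 min with biotin-H3(1-18)K9me3 peptide (50 nM) in PBS pH 7.4, 0.01% Tween-20. Compound added for 30 min at RT, then streptavidin donor/nickel chelate acceptor beads (10 ug/mL) for 30 min.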
BAZ2B inh: BAZ2B (human) inhibition; AlphaScreen BAZ2B-H3K14Ac peptide displacement; Q9UIF8; Potency, µM (doses to about 114 µM), hits mostly inhibitors; 360,000 tested, 4.4% active; also: nearly all actives have a fitted effect of over 60% in size
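In this displacement format the biotinylated H3(5-23) peptide acetylated at Lys14 serves as ligand at 50 nM, with BAZ2B at 50 nM in PBS pH 7.4 containing 0.01% Tween-20. Donor and acceptor beads are 10 ug/mL final.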
Sfp inh: blocks B. subtilis Sfp PPTase activity. Q9F4F7. Biochemical Sfp PPTase activity, qHTS. Potency, µM, usual class: inhibitors. 310,000 tested, 3.5% active;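 also: the enzyme is Sfp with the accession as filed and its product quenches rhodamine fluorescence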
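Fluorescence-quenching assay with 15 nM Sfp, 5 uM rhodamine-CoA and 12.5 uM BHQ-2-labelled ybbR peptide in pH 7.6 Hepes/MgCl2 buffer. Enzyme was pre-incubated with compound for 15 min at room temperature. Rate was taken from the 30-min fluorescence change (525/598 nm).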
Large screens that a line does not name were inactive. Shown are actives, neighbours in structure and some others; about 12% of the full set was active somewhere. Calls follow the shape of the dose curve; as a rule, active = well fitted curve in the direction sought with a large enough effect; inconclusive = small, poorly fitted or top-dose-only effect, or another doubt; inactive = no such curve, though single readings can be large; an effect the other way counts as inactive or inconclusive.

C1=CN2CCC1C(c1ccccc1)C2 (stereo not drawn)	none
O=C(CN1CCC(Cc2ccccc2)CC1)NC(=O)NCc1ccco1	none
O=C(NC1CCCCC1)C(c1cccnc1)N(C(=O)CCl)c1cccc(Cl)c1 (stereo not drawn)	none
O=C(NCCc1nc2ccccc2[nH]1)/C(=C/c1ccco1)NC(=O)c1ccc(Br)cc1	G9a block 70.8µM, Sfp inh inconclusive
CC(=O)Nc1c(O)nc(SCC(=O)Nc2nnc(SCc3ccccc3)s2)[nH]c1=O	JMJD2A Tudor inconclusive, G9a block 20µM, BAZ2B inh inconclusive, Sfp inh 35µM
CCc1cccc2c(-c3csc(=NC)n3C)c[nH]c12	G9a block 50µM
Cc1ccc(C)c(Nc2nnc(-c3ccc(C)c(S(=O)(=O)N4CCN(C)CC4)c3)c3ccccc23)c1	JMJD2A Tudor inconclusive, G9a block 12.6µM, BAZ2B inh inconclusive (no result: Sfp inh)
O=C(Nc1ccc(N2CCCCC2)cc1)c1ccccn1	JMJD2A Tudor inconclusive, G9a block 45µM, HP1b chromo inh inconclusive, BAZ2B inh inconclusive
COc1ccc(CN2CCN(CCCc3ccccc3)CC2)c(OC)c1	G9a block 4µM, BAZ2B inh 32µM (no result: JMJD2A Tudor, HP1b chromo inh)
C(=N\Nc1ccc(-n2ccnc2)nn1)/c1ccccc1	BAZ2B inh inconclusive, Sfp inh 89.1µM
COc1ccc(CCN(C)CC(O)COc2ccc(C(C)=O)cc2OC)cc1OC (stereo not drawn)	JMJD2A Tudor 28µM, G9a block 28µM, HP1b chromo inh 79µM
Cc1c(NC(=O)CSc2nnc(COc3ccccc3)n2-c2ccccc2)c(=O)n(-c2ccccc2)n1C	none
CN1C(=O)C2(c3ccccc31)N(c1ccccc1)C(=O)CS2(=O)=O (stereo not drawn)	none (no result: Sfp inh)
CCn1cc(C(=O)O)c(=O)c2cc(F)c(N3CCN(S(=O)(=O)c4ccc(Br)cc4)CC3)cc21	none (no result: JMJD2A Tudor, HP1b chromo inh)
COC(=O)C(C)N1C(=O)S/C(=C\c2ccc(-c3ccc(C(=O)O)cc3C)o2)C1=O (stereo not drawn)	JMJD2A Tudor inconclusive, G9a block 40µM, HP1b chromo inh inconclusive, BAZ2B inh inconclusive
CC(C)(C)C1CCc2c(sc(NC(=O)CSc3ncn[nH]3)c2C#N)C1 (stereo not drawn)	G9a block 25µM, Sfp inh inconclusive
O=C(O)COc1ccc2c(c1)O/C(=C\c1cccs1)C2=O	none
OC1CCN(Cc2ccc(OCc3ccccc3)cc2)CC1	none
Cc1ccc2nc(NCc3ccccc3)c(C#N)cc2c1	Sfp inh 79µM
O=C(O)Cn1cc(/C=N/Nc2ccc([N+](=O)[O-])cn2)c2ccccc21	JMJD2A Tudor inconclusive, G9a block 44.7µM, HP1b chromo inh inconclusive, BAZ2B inh inconclusive, Sfp inh inconclusive
CC(C)(O)c1cn(-c2nonc2N)nn1	none
CC(C)(C)C(=O)Nc1c(Cl)cccc1OC(F)(F)F	none
CC(=NNC(=S)N1CCCCC1)c1cccc(C)n1	JMJD2A Tudor 25.1µM, HP1b chromo inh inconclusive (no result: G9a block, BAZ2B inh, Sfp inh)
COc1ccc2nc(C)cc(Sc3nc4ccccc4s3)c2c1	JMJD2A Tudor 79µM, G9a block 14µM, Sfp inh inconclusive
O=C(O)/C=C\C(=O)Nc1ccc(Oc2ccccc2)cc1	G9a block inconclusive
Cc1ccc(Nc2nnc(SCC(=O)Nc3cccc(S(=O)(=O)NC4=NCCCCC4)c3)s2)c(C)c1	G9a block 40µM
CCN1CCCC1CNCC(O)COc1ccc(C(C)(C)C)cc1C (stereo not drawn)	JMJD2A Tudor 1.6µM, G9a block inconclusive, BAZ2B inh inconclusive
CCC(CO)Oc1cc(NC(=O)c2cccc(Cl)c2)c2ncn(C(C)C)c2c1 (stereo not drawn)	JMJD2A Tudor inconclusive, BAZ2B inh 79µM (no result: Sfp inh)
CC1(C)CC(=O)C=C(c2cccc(CO)c2)C1	none (no result: Sfp inh)
CN(C)Cc1ccccc1-c1ccc2ncnc(NCc3cccs3)c2c1	none (no result: JMJD2A Tudor, G9a block, HP1b chromo inh, BAZ2B inh)
COc1cc(/C=C/C(=O)OCc2csc(CC(=O)Nc3ccc(C)cc3)n2)ccc1OCC#N	G9a block 10µM (no result: Sfp inh)
COc1ccc(-n2nc(C(=O)N3CCCCC3)c3ccccc3c2=O)cc1	none
COc1cc(-c2noc(C)c2/C=C/c2ccc(C(=O)O)cc2)cc(OC)c1OC	JMJD2A Tudor 71µM, BAZ2B inh inconclusive (no result: G9a block)
O=C(Nc1nnc(-c2cccs2)s1)C1CC1	G9a block 22.4µM
COc1cccc(C(=O)NC(=S)Nn2cnnc2)c1OC	G9a block 14µM, BAZ2B inh inconclusive, Sfp inh 22µM
Cn1c(Cn2nnc3ccccc32)nnc1SCC(=O)c1ccc(F)cc1	JMJD2A Tudor 44.7µM, G9a block 35.5µM, Sfp inh inconclusive
Cc1ccc(C(=O)c2c3ccccc3[n+]([O-])n2[C@@H](C)C(N)=O)cc1	none (no result: Sfp inh)
COc1ccc(Nc2nc(NCCN3CCOCC3)nc(Nc3ccc(OC)cc3)n2)cc1	JMJD2A Tudor inconclusive, G9a block inconclusive, BAZ2B inh 44.7µM
Cc1cc(C)c(NC(=O)Cn2c(=O)n(Cc3ccc(C(=O)NCc4ccc5c(c4)OCO5)cc3)c(=O)c3ccccc32)c(C)c1	none (no result: Sfp inh)
COc1ccc(C2=CC(=O)C[C@H](c3ccc(OC)c(OC)c3)C2)cn1	none (no result: Sfp inh)
COc1ccccc1CNC(=O)c1cccc2c1C(=O)N(Cc1cccnc1)C2	none
CCN(CC)CCNc1nc(-c2cccs2)c(CC(=O)O)s1	JMJD2A Tudor 5.62µM, G9a block 8.91µM, HP1b chromo inh inconclusive, BAZ2B inh 20µM, Sfp inh 56.2µM
O=C(O)c1ccc(NCc2nc3ccccc3n2CCOc2ccccc2Cl)cc1	none
Cc1sc(-c2cccnc2)nc1OC(=O)C1CC1	G9a block 20µM, Sfp inh inconclusive
COC(=O)CN1C(=O)N/C(=C/c2ccc(OC)cc2)C1=O	none
Cc1sc(-n2cccc2)c(C(=O)O)c1C	BAZ2B inh 50µM
S=c1[nH]nc(-c2ccc(Br)cc2)n1Cc1ccco1	JMJD2A Tudor 56.2µM, G9a block 0.398µM, BAZ2B inh inconclusive
Cc1ccccc1N(CC(=O)N1CCN(c2ccccc2)CC1)S(C)(=O)=O	G9a block 50.1µM
Cc1occc1C(=O)Nc1cccc2ccccc12	G9a block 11.2µM
O=C(NCCSCc1ccc(Cl)cc1Cl)c1ccc(CN2CCOCC2)cc1	none
